# Reference: ChEMBL document CHEMBL4513216, “Probing the Open Global Health Chemical Diversity Library for Multistage-Active Starting Points for Next-Generation Antimalarials” (ACS Infect Dis, 2020)
# Out of some 68,000 compounds screened, about 2,700 (4%) showed an effect of 50% or more. The full list was thinned out, with strong results kept by preference.
# System: Plasmodium berghei
# Experiment: Screen against P. berghei liver stage (PbLuc), transformed with Luciferase, at 2uM
# Assay type: functional, HepG2
# Conditions: tested at 2 uM
row,Compound,INHIBITION
1,COc1cccc(Cn2cc(C3=CCN(CC(=O)N(C)C)CC3)cn2)c1,57.41%
2,O=C(CSc1nnc(N2CCOCC2)s1)NCc1cccs1,44.98%
3,O=C([C@@H]1C[C@@H]2CCN(C3CCOCC3)C[C@@H]2O1)N1CCCC1,65.26%
4,CC(C)(C)n1cc(C(=O)N2CCN(Cc3cccnc3)CC2)cn1,-3.57%
5,COCCN1CC(Nc2nc(C3CCCC3)nc3c2cnn3C)CC1=O (configuration not stated),40.4%
6,CCCc1cc(NC2CCc3ncnn3C2)n2ncnc2n1 (configuration not stated),8.91%
7,CN1CC(C(=O)NCCc2ccc(F)c(Br)c2)CC1=O (configuration not stated),-5.13%
8,O=C(COc1cccc(Cl)c1)N1CCOCC(O)(CN2CCCC2)C1 (configuration not stated),52.1%
9,Nc1cc(CCC2CN(Cc3ccc4c(c3)OCCO4)CCO2)ccn1 (configuration not stated),23.87%
10,c1cnc(-c2nc(CN3CCCC(N4CCCC4)C3)cs2)nc1 (configuration not stated),-44.96%
11,CCN(C)C[C@@H]1CN(C(=O)c2cc(C(F)(F)F)n[nH]2)C[C@@H]1CO,51.9%
12,Cc1ccc(N(C)CC(O)COCc2ccccc2F)c(C)c1 (configuration not stated),25.92%
13,Cc1nnc(CN(C)CCCOc2cccc(Cl)c2)o1,-33.74%
14,Cc1nc(C)n(CC2CCCCN2CCC(=O)Nc2cc(C)on2)n1 (configuration not stated),-14.71%
15,Cc1cnc(CN(C)C2CCN(Cc3ccc(Cl)s3)C2)o1 (configuration not stated),-39.39%
16,Fc1ccc(-c2noc(C3COCCO3)n2)cc1F (configuration not stated),-29.82%
17,CC(C)CS(=O)(=O)N1C[C@@H]2C[C@H](C(=O)N3CCN(C)CC3)[C@H](C1)O2,-26.46%
18,N#CCCCOc1cccnc1NC(=O)CCC1CCCC1,-54.22%
19,O=C(c1cc(CC2(NC3CCCCC3)COC2)no1)N1CCCCC1,10.08%
20,CC(NCc1ccnc(OC2CCC2)c1)c1cnn(C)c1 (configuration not stated),18.98%
21,O=C([C@H]1C[C@H]2OCC[C@H]2N(CC2CCOCC2)C1)N1CCCCO1,26.31%
22,OC(CN1CCN(CC2CC2)CC1)c1ccc(Br)cc1 (configuration not stated),50.32%
23,CCNc1cc2c(nn1)CCN(C(=O)C1Cc3ccccc3S1)C2 (configuration not stated),27.6%
24,CCN1CC(COC(=O)c2ccc(Br)cc2F)CC1=O (configuration not stated),17.86%
25,Cn1cc(CC(=O)N2CCCC(n3cncn3)C2)cn1 (configuration not stated),38.76%
26,c1nc(N2CCCC(Cn3cncn3)C2)c2ccsc2n1 (configuration not stated),-1.74%

row,Compound,INHIBITION
1,Cc1noc(C)c1S(=O)(=O)NC(=O)COc1ccc(C(C)C)cc1,19.71%
2,CC(C)c1nc(O)c2nnn(C[C@H]3CCCN(Cc4cccs4)C3)c2n1,4.91%
3,CCc1noc(C)c1C(=O)N1C[C@H](NS(C)(=O)=O)[C@@H](C2CC2)C1,5.47%
4,CSCC(C)(O)CNS(=O)(=O)c1ccc(F)cc1 (configuration not stated),-40%
5,Cc1cc(C(=O)N2CC[C@@H]3CN(CCC(C)C)S(=O)(=O)[C@@H]3CC2)no1,36.44%
6,COc1cc2cc(C)c(SCCN3CCCCC3)nc2cc1OC,11.74%
7,CC(NC(=O)NCCn1ccnc1)c1ccc2c(c1)OCCCO2 (configuration not stated),-16.99%
8,O=C(Nc1ccc2c(c1)OCO2)N1CCN(CCn2cccn2)CC1,43.57%
9,Cc1noc(CCNS(=O)(=O)N2CCCC2c2ccco2)n1 (configuration not stated),51.76%
10,Cc1nc(C)c2c(n1)CCN(C(=O)C1(C#N)CC1)CC2,89.37%
11,COc1ncc(C2(O)CCN(Cc3cc(F)ccc3F)CC2)c(OC)n1,-48.87%
12,CC(C)=CCN1C[C@@H]2CC[C@H]1CN(Cc1coc(C)n1)C2,-60.75%
13,Cc1ncncc1-c1ccnc(N(C)C)n1,22.5%
14,COc1ccc(C(=O)CCc2nc(C3CC3)no2)cc1,9.43%
15,Cc1ccc(C(C)NC(=O)N2CCCN(CC(F)F)CC2)s1 (configuration not stated),9.27%
16,COc1cc(N2CCC3(CCCN(Cc4ccccn4)C3)C2)ncn1 (configuration not stated),-21.32%
17,CN(C)C(=O)CN1CCC2(COCc3cnc(-c4cccnc4)nc32)C1 (configuration not stated),-55.8%
18,CCc1ccc(C(=O)N2CCN(CC(O)CC)CC2)o1 (configuration not stated),5.59%
19,Cc1cncc(C2CCCN(CC3CCC3)C2)n1 (configuration not stated),50.63%
20,Cc1cc(CNC(=O)N2CCN(Cc3ccccc3)C[C@H]2C)on1,-4.53%
21,CC(NCc1ccncc1)c1cc(F)ccc1N1CCN(C)CC1 (configuration not stated),24.88%
22,COCc1n[nH]c2c1CN(Cc1cccs1)C2,56.21%
23,COCC1CCN(S(=O)(=O)c2ccc(C(=O)NCC(F)F)cc2)C1 (configuration not stated),15.44%
24,CCN1CCNC(=O)C12CCN(S(=O)(=O)c1ccc(F)cc1)CC2,26.55%
25,O=C(CCNc1ncccn1)NCc1cccc(OC(F)F)c1,52.3%
26,CC(C)(C)OC(=O)N1CCC(NCc2cnn(C(C)(C)C)c2)CC1,-13.89%
